We go through twelve compounds from the supplement of paper PMC12494721.

Counter-ions that a name gives are not always drawn.

What all share (conditions): incubation time: 27 h, anaerobic, 37 °C
For experiment [1], the system named is Clostridium sporogenes DSM 1664. The experiment can be described thus: growth (OD595) fold change vs plate DMSO controls (fold change (ratio)); higher = more growth. The gist of the method: (§1)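 Growth is the fold change relative to the median of plate DMSO controls. Readings came from anaerobic mGAM cultures in 96-well plates grown for 27 h at 37 °C and read at 595 nm. They were blank-subtracted, corrected for compound background with 20 µM compound solutions in water, and converted to OD with a calibration factor of 5. Values are means of 2 biological replicates, and fold changes above 1.5 were set to NA.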

Experiment [2] concerns Escherichia coli IAI1. Described as above. The gist of the method:
as §1

The subject of experiment [3] is Klebsiella aerogenes DSM 30053. Described as above. The gist of the method:
as §1

Experiment [4] relates to Ruminococcus gnavus DSM 108212. Described as above. The gist of the method: as §1
Experiment [5] deals with Klebsiella aerogenes DSM 30053. The experiment can be described thus: fold change of Histamine concentration vs plate DMSO controls (fold change (ratio)); higher = more amine produced, active = hit call of the paper (significant change in both replicates, either direction). An outline of the steps: (§2)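 Using LC–triple-quadrupole MS with dynamic MRM, amines were quantified against external calibration curves and corrected for drift within each batch. Samples were whole anaerobic mGAM cultures of four gut strains, grown 27 h at 37 °C from OD 0.1 before 1:1 dilution, extracted with cold acetonitrile/methanol containing 0.1% formic acid and centrifuged. Compounds were present at 20 µM final (sweeteners at 50 µM final). The numbers are fold changes versus plate DMSO controls, each the mean of 2 biological replicates.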

Experiment [6] deals with Clostridium sporogenes DSM 1664. The experiment is described as follows: fold change of Tryptamine concentration vs plate DMSO controls (fold change (ratio)); higher = more amine produced, active = hit call of the paper (significant change in both replicates, either direction). The gist of the method: as §2
Experiment [7] deals with Ruminococcus gnavus DSM 108212. The description is as above. The gist of the method:
as §2

In experiment [8] the test system is Escherichia coli IAI1. The experiment is described as follows: fold change of Putrescine concentration vs plate DMSO controls (fold change (ratio)); higher = more amine produced, active = hit call of the paper (significant change in both replicates, either direction). An outline of the steps:
as §2

The test system of experiment [9] is Klebsiella aerogenes DSM 30053. The experiment is described as above. The gist of the method: as §2
Experiment [10] has as its system Escherichia coli IAI1. The experiment can be described thus: fold change of Cadaverine concentration vs plate DMSO controls (fold change (ratio)); higher = more amine produced, active = hit call of the paper (significant change in both replicates, either direction). The gist of the method:
as §2

For experiment [11], the system named is Klebsiella aerogenes DSM 30053. The experiment is described as above. An outline of the steps:
as §2

Experiment [12] concerns Ruminococcus gnavus DSM 108212. The experiment can be described thus: fold change of 2-Phenylethylamine concentration vs plate DMSO controls (fold change (ratio)); higher = more amine produced, active = hit call of the paper (significant change in both replicates, either direction). An outline of the steps: as §2

`CCOC1O[C@H]([C@@H](COCc2ccccc2)OCc2ccccc2)[C@H](OCc2ccccc2)[C@H]1O` (some centres undefined) [Tribenoside] (20 µM): the growth in experiment [1] was found to be 0.917; in [2] it was 0.959; in experiment [3], 0.99; in experiment [4], 0.972. Also, the “fold change of Histamine concentration” value in [5] is 1.06 (inactive). Moreover, the “fold change of Tryptamine concentration” value in [6] is 0.969 (inactive); in experiment [7] it was 0.966 (inactive). The “fold change of Putrescine concentration” value is 1 (inactive) in [8] and 1.03 (inactive) in experiment [9]. The “fold change of Cadaverine concentration” value in experiment [10] is 1.01 (inactive); in experiment [11], 0.987 (inactive). The “fold change of 2-Phenylethylamine concentration” value in experiment [12] is 0.961 (inactive).

`COc1c(-c2ccc3cc(NS(C)(=O)=O)ccc3c2)cc(-n2ccc(=O)[nH]c2=O)cc1C(C)(C)C` [Dasabuvir] (20 µM): the growth in experiment [1] came to 1.04; in experiment [2], 0.964; in [3], 1.01; in experiment [4], 0.849. For the same compound, in experiment [5], the “fold change of Histamine concentration” value was 0.969 (inactive). Besides, the “fold change of Tryptamine concentration” value is 0.847 (inactive) in experiment [6] and 0.747 (active) in experiment [7]. For the same compound, the “fold change of Putrescine concentration” value was 1.01 (inactive) in experiment [8] and 0.999 (inactive) in [9]. Moreover, the “fold change of Cadaverine concentration” value in experiment [10] is 0.989 (inactive); in [11], 0.99 (inactive). In experiment [12], the “fold change of 2-Phenylethylamine concentration” value was 0.754 (inactive).

For `CCN(CC)CCOCCOC(=O)C1(c2ccccc2)CCCC1` [Carbetapentane citrate] (20 µM), the growth in experiment [1] was found to be 1.08; in [2] it was 1; in experiment [3], 0.996; in [4] it was 0.743. In addition, the “fold change of Histamine concentration” value in experiment [5] is 0.992 (inactive). Moreover, the “fold change of Tryptamine concentration” value in [6] was 1.02 (inactive); in experiment [7] it was 0.995 (inactive). Also, the “fold change of Putrescine concentration” value in experiment [8] is 0.958 (inactive); in experiment [9], 0.996 (inactive). The entries for the “fold change of Cadaverine concentration” value in experiment [10] and in [11] were 0.988 (inactive) and 0.993 (inactive), respectively. The “fold change of 2-Phenylethylamine concentration” value in [12] is 0.979 (inactive).

In the case of `CCC(C)(C)c1ccc(CC(C)CN2C[C@@H](C)O[C@@H](C)C2)cc1` (some centres undefined) [Amorolfine hydrochloride] (20 µM), the growth amounted to 1.07 in [1], 0.995 in experiment [2], 1.01 in [3] and 0.849 in [4]. Further, the “fold change of Histamine concentration” value in experiment [5] was 1.01 (inactive). For the same compound, the “fold change of Tryptamine concentration” value in experiment [6] was 0.989 (inactive); in experiment [7], 0.868 (inactive). Moreover, the “fold change of Putrescine concentration” value in experiment [8] is 1.03 (inactive); in experiment [9], 1 (inactive). The figures for the “fold change of Cadaverine concentration” value in experiment [10] and in experiment [11] were 1.02 (inactive) and 0.997 (inactive), respectively. Further, in experiment [12], the “fold change of 2-Phenylethylamine concentration” value was 0.88 (inactive).

As for `CS(=O)(=O)CCNCc1ccc(-c2ccc3ncnc(Nc4ccc(OCc5cccc(F)c5)c(Cl)c4)c3c2)o1` [Lapatinib] (20 µM), the growth in [1] came out at 1.05; in experiment [2] it was 1.05; in experiment [3], 1.02; in experiment [4], 1.01. The “fold change of Histamine concentration” value in experiment [5] is 1.03 (inactive). Besides, the “fold change of Tryptamine concentration” value in experiment [6] is 0.977 (inactive); in [7], 1.03 (inactive). The “fold change of Putrescine concentration” value in experiment [8] is 0.977 (inactive); in experiment [9], 1.02 (inactive). The “fold change of Cadaverine concentration” value in experiment [10] is 1.04 (inactive); in experiment [11], 1.01 (inactive). Besides, the “fold change of 2-Phenylethylamine concentration” value in [12] was 0.999 (inactive).

Consider `COc1cc(NS(=O)(=O)c2ccc(N)cc2)ncn1` [Sulfamonomethoxine] (20 µM), for which the growth in experiment [1] came to 1.06; in [2], 0.996; in [3], 0.978; in [4], 1.09. The “fold change of Histamine concentration” value in [5] was 1.11 (inactive). Also, the “fold change of Tryptamine concentration” value is 0.982 (inactive) in experiment [6] and 0.944 (inactive) in experiment [7]. Besides, the “fold change of Putrescine concentration” value is 0.911 (inactive) in experiment [8] and 1.02 (inactive) in [9]. Besides, the entries for the “fold change of Cadaverine concentration” value in experiment [10] and in experiment [11] were 1.03 (inactive) and 0.991 (inactive), respectively. The “fold change of 2-Phenylethylamine concentration” value in experiment [12] was 0.915 (inactive).

As to `Cn1c(=O)c2c(ncn2CC(=O)O)n(C)c1=O` [Acefylline] (20 µM), the growth in experiment [1] stood at 0.895; in experiment [2] it was 0.94; in [3], 1.02; in experiment [4], 1.06. The “fold change of Histamine concentration” value in [5] was 0.964 (inactive). Further, the “fold change of Tryptamine concentration” value was 0.971 (inactive) in [6] and 0.936 (inactive) in experiment [7]. Also, the figures for the “fold change of Putrescine concentration” value in experiment [8] and in [9] were 0.93 (inactive) and 0.995 (inactive), respectively. Moreover, the “fold change of Cadaverine concentration” value in experiment [10] is 1.01 (inactive); in experiment [11], 0.999 (inactive). In [12], the “fold change of 2-Phenylethylamine concentration” value is 0.886 (inactive).

Turning to `CCCCC1(COC(=O)CCC(=O)O)C(=O)N(c2ccccc2)N(c2ccccc2)C1=O` [Suxibuzone] (20 µM), the growth stood at 0.913 in experiment [1], 1.04 in [2], 1.06 in [3] and 1.12 in experiment [4]. Besides, the “fold change of Histamine concentration” value in experiment [5] was 0.877 (inactive). Moreover, the “fold change of Tryptamine concentration” value is 1.07 (inactive) in [6] and 0.929 (inactive) in experiment [7]. Besides, the “fold change of Putrescine concentration” value is 0.993 (inactive) in experiment [8] and 0.987 (inactive) in [9]. The “fold change of Cadaverine concentration” value in experiment [10] was 0.957 (inactive); in experiment [11] it was 1 (inactive). In experiment [12], the “fold change of 2-Phenylethylamine concentration” value is 0.906 (inactive).

As to `Cn1cnc([N+](=O)[O-])c1Sc1ncnc2[nH]cnc12` [Azathioprine] (20 µM), the growth was found to be 1.11 in [1], 1.03 in [2], 0.993 in experiment [3] and 1.49 in experiment [4]. The “fold change of Histamine concentration” value in experiment [5] is 0.991 (inactive). Also, the results for the “fold change of Tryptamine concentration” value in experiment [6] and in [7] were 1.04 (inactive) and 0.965 (inactive), respectively. The figures for the “fold change of Putrescine concentration” value in experiment [8] and in experiment [9] were 0.977 (inactive) and 0.99 (inactive), respectively. Also, the “fold change of Cadaverine concentration” value in [10] was 0.974 (inactive); in [11] it was 0.992 (inactive). In addition, the “fold change of 2-Phenylethylamine concentration” value in experiment [12] was 0.984 (inactive).

As for `CC=CC(=O)N(CC)c1ccccc1C` [Crotamiton] (20 µM), the growth in [1] turned out to be 0.871; in experiment [2], 1.05; in experiment [3] it was 1.01; in experiment [4], 1.07. In [5], the “fold change of Histamine concentration” value is 1.06 (inactive). In addition, the “fold change of Tryptamine concentration” value in [6] was 1.01 (inactive); in [7] it was 1.07 (inactive). The “fold change of Putrescine concentration” value in experiment [8] was 1.02 (inactive); in experiment [9], 1.01 (inactive). The “fold change of Cadaverine concentration” value in experiment [10] was 0.967 (inactive); in [11] it was 1.01 (inactive). In [12], the “fold change of 2-Phenylethylamine concentration” value was 1.12 (inactive).

For `OC(CCCN1CCCCC1)(c1ccccc1)c1ccccc1` [Diphenidol hydrochloride] (20 µM), the growth came to 1.03 in experiment [1], 1.08 in experiment [2], 1.01 in experiment [3] and 1.26 in [4]. For the same compound, the “fold change of Histamine concentration” value in [5] is 1.06 (inactive). Also, the results for the “fold change of Tryptamine concentration” value in [6] and in experiment [7] were 1.03 (inactive) and 0.963 (inactive), respectively. Moreover, the “fold change of Putrescine concentration” value in experiment [8] is 1.05 (inactive); in [9], 1.02 (inactive). The “fold change of Cadaverine concentration” value in [10] is 0.932 (inactive); in experiment [11], 0.981 (inactive). In experiment [12], the “fold change of 2-Phenylethylamine concentration” value is 0.92 (inactive).

For `CC(C)NCC(O)COc1cccc2[nH]ccc12` (centres undefined) [Pindolol] (20 µM), the growth in experiment [1] is 1.03; in experiment [2] it was 1.13; in experiment [3], 1.01; in [4] it was 0.881. For the same compound, in [5], the “fold change of Histamine concentration” value was 0.989 (inactive). The “fold change of Tryptamine concentration” value was 1.07 (inactive) in experiment [6] and 1.12 (inactive) in experiment [7]. Further, the “fold change of Putrescine concentration” value is 1.18 (inactive) in experiment [8] and 1.04 (inactive) in [9]. The entries for the “fold change of Cadaverine concentration” value in experiment [10] and in experiment [11] were 1.21 (inactive) and 1.15 (inactive), respectively. Also, the “fold change of 2-Phenylethylamine concentration” value in experiment [12] was 1.27 (inactive).
